By AC50 is commonly meant the midpoint of the concentration-response curve, whichever way the signal moves.

Calls of active or inactive are those of the source. How the calls were made is not given here.

The conditions of one assay: Ebola virus entry assay, ratio channel.
On to `CNCCC(Oc1ccccc1OC)c1ccccc1` (stereo not drawn), for which the AC50 was 17.8 µM (active).

As to `CC(C)N=C(N)/N=C(\N)Nc1ccc(Cl)cc1`, the outcome was inactive.

Regarding `CCCCOc1ccc(OCCCN2CCOCC2)cc1`, the AC50 was 22.4 µM (active).

Consider `CCCCNc1c(C(=O)OCC)c(C)nc2c1cnn2CC`, for which the concentration at half-maximal activity (AC50) is 22.4 µM (active).

For `CN1CCCC(n2nc(Cc3ccc(Cl)cc3)c3ccccc3c2=O)CC1` (stereo not drawn), the concentration at half-maximal activity (AC50) was 3.16 µM (active).

Turning to `CC(=O)NC(Cc1ccccc1)C(=O)O` (stereo not drawn), the result was inactive.

`Cc1ccc(C(=O)Oc2ccc(C(O)CNC(C)(C)C)cc2OC(=O)c2ccc(C)cc2)cc1` (stereo not drawn): the AC50 is 3.55 µM (active).

Consider `O=C(CCCN1CCC(O)(c2ccc(Br)cc2)CC1)c1ccc(F)cc1`, for which the AC50 was 5.62 µM (active).

As for `COC(=O)C1=C(C)NC(C)=C(C(=O)OC(C)(C)CN(C)CCC(c2ccccc2)c2ccccc2)C1c1cccc([N+](=O)[O-])c1` (stereo not drawn), the concentration at half-maximal activity (AC50) is 12.6 µM (active).

Regarding `CCOc1ccccc1O[C@H](c1ccccc1)[C@H]1CNCCO1`, the AC50 is 15.8 µM (active).

For `NCCNc1cccc2ccccc12`, the concentration at half-maximal activity (AC50) is 25.1 µM (active).

Regarding `NC(=O)C1(N2CCCCC2)CCN(CCCN2c3ccccc3CCc3ccc(Cl)cc32)CC1`, the AC50 was 3.55 µM (active).

Turning to `CC1=C(CC(=O)O)c2cc(F)ccc2/C1=C\c1ccc(S(C)=O)cc1` (stereo not drawn), the result was inactive.

Regarding `C[C@H]1O[C@@H](O[C@H]2CC[C@@]3(C)[C@H](CC[C@@H]4[C@@H]3C[C@@H](O)[C@]3(C)[C@@H](C5=CC(=O)OC5)CC[C@]43O)C2)C[C@H](O)[C@@H]1O[C@H]1C[C@H](O)[C@H](O[C@H]2C[C@H](O)[C@H](O[C@@H]3O[C@H](CO)[C@@H](O)[C@H](O)[C@H]3O)[C@@H](C)O2)[C@@H](C)O1`, the AC50 is 0.891 µM (active).

Regarding `COc1cccc2c1C(=O)c1c(O)c3c(c(O)c1C2=O)C[C@@](O)(C(C)=O)C[C@@H]3O[C@H]1C[C@H](N)[C@H](O)[C@H](C)O1`, the AC50 was 5.01 µM (active).

Turning to `CSc1ccc(/C=C2/C(C)=C(CC(=O)O)c3cc(F)ccc32)cc1`, the result was inactive.

Consider `C[C@@H]1C[C@H]2[C@@H]3C[C@H](F)C4=CC(=O)C(Cl)=C[C@]4(C)[C@@]3(F)[C@@H](O)C[C@]2(C)[C@@]1(O)C(=O)CO`, for which the outcome was inactive.

`CN(C)C/C=C(/c1ccc(Br)cc1)c1cccnc1`: the outcome was inactive.

For the compound `C[C@]12CCC(=O)C=C1C=C[C@@H]1[C@@H]2CC[C@@]2(C)[C@H]1CC[C@@]21CCC(=O)O1`, the result was inactive.

Regarding `CN1CCC(=C2c3ccccc3CCc3cccnc32)CC1`, the concentration at half-maximal activity (AC50) is 31.6 µM (active).

Take `CN(C)CCOC(c1ccccc1)c1ccccc1`: the AC50 was 17.8 µM (active).

For the compound `O=C(Nc1ccccc1)OCC(CN1CCCCC1)OC(=O)Nc1ccccc1` (stereo not drawn), the AC50 is 10 µM (active).

`Cc1ccc(/C(=C\CN2CCCC2)c2ccccn2)cc1`: the AC50 was 28.2 µM (active).

As for `CC(CC(C#N)(c1ccccc1)c1ccccc1)N(C)C` (stereo not drawn), the half-maximal activity concentration (AC50) was 14.1 µM (active).

`COc1cc(N)c(Cl)cc1C(=O)NC1CCN(CCCOc2ccc(F)cc2)CC1OC` (stereo not drawn): the AC50 was 15.8 µM (active).

For `CN(C)C(=S)SC(=S)N(C)C`, the AC50 is 5.01 µM (active).

On to `O=c1c(-c2ccccc2)c1-c1ccccc1`, for which the AC50 was 39.8 µM (active).

In the case of `COc1cc2c(cc1OC)-c1cc(=Nc3c(C)cc(C)cc3C)n(C)c(=O)n1CC2`, the AC50 was 15.8 µM (active).

For `O=C(O)c1cn(-c2ccc(F)cc2)c2cc(N3CCNCC3)c(F)cc2c1=O`, the outcome was inactive.

Consider `C[C@H](CN1CCOCC1)C(C(=O)N1CCCC1)(c1ccccc1)c1ccccc1`, for which the result was inactive.

On to `CCN(CC)CCOc1ccc(Cc2ccccc2)cc1`, for which the AC50 is 3.55 µM (active).

Regarding `CCC(OC(C)=O)C(CC(C)NC)(c1ccccc1)c1ccccc1` (stereo not drawn), the AC50 was 2.51 µM (active).

As to `CC[n+]1c(-c2ccccc2)c2cc(N)ccc2c2ccc(N)cc21`, the AC50 was 14.1 µM (active).

In the case of `Cc1c(C(=O)NN2CCCCC2)nn(-c2ccc(Cl)cc2Cl)c1-c1ccc(Cl)cc1`, the concentration at half-maximal activity (AC50) is 11.2 µM (active).

For `c1ccc(-c2ccc(C(c3ccccc3)n3ccnc3)cc2)cc1` (stereo not drawn), the half-maximal activity concentration (AC50) was 14.1 µM (active).

Consider `CC(=O)O[C@]1(C(C)=O)CC[C@H]2[C@@H]3C=C(Cl)C4=CC(=O)CC[C@]4(C)[C@H]3CC[C@@]21C`, for which the concentration at half-maximal activity (AC50) is 28.2 µM (active).

Take `CC1=C(C(=O)OC(C)C)C(c2cccc([N+](=O)[O-])c2)C(C(=O)OC2CN(C(c3ccccc3)c3ccccc3)C2)=C(N)N1` (stereo not drawn): the AC50 is 28.2 µM (active).

As to `C=CCc1ccccc1OCC(O)CNC(C)C` (stereo not drawn), the concentration at half-maximal activity (AC50) was 25.1 µM (active).

In the case of `Cc1nc(C2CCCCC2)c(-c2ccc(S(N)(=O)=O)c(F)c2)o1`, the concentration at half-maximal activity (AC50) was 31.6 µM (active).

For another assay the following is noted: Ebola virus entry assay, reporter ratio channel; Channel type: primary.
For the compound `CNCCC(Oc1ccccc1OC)c1ccccc1` (stereo not drawn), the concentration at half-maximal activity (AC50) was 17.8 µM (active).

Turning to `CC(C)N=C(N)/N=C(\N)Nc1ccc(Cl)cc1`, the AC50 was 39.8 µM (active).

With `CCCCOc1ccc(OCCCN2CCOCC2)cc1`, the AC50 was 22.4 µM (active).

Take `CCCCNc1c(C(=O)OCC)c(C)nc2c1cnn2CC`: the AC50 was 22.4 µM (active).

Take `CN1CCCC(n2nc(Cc3ccc(Cl)cc3)c3ccccc3c2=O)CC1` (stereo not drawn): the AC50 was 3.16 µM (active).

As for `CC(=O)NC(Cc1ccccc1)C(=O)O` (stereo not drawn), the result was inactive.

Take `Cc1ccc(C(=O)Oc2ccc(C(O)CNC(C)(C)C)cc2OC(=O)c2ccc(C)cc2)cc1` (stereo not drawn): the AC50 was 3.55 µM (active).

On to `O=C(CCCN1CCC(O)(c2ccc(Br)cc2)CC1)c1ccc(F)cc1`, for which the AC50 is 5.62 µM (active).

For `COC(=O)C1=C(C)NC(C)=C(C(=O)OC(C)(C)CN(C)CCC(c2ccccc2)c2ccccc2)C1c1cccc([N+](=O)[O-])c1` (stereo not drawn), the AC50 was 12.6 µM (active).

Consider `CCOc1ccccc1O[C@H](c1ccccc1)[C@H]1CNCCO1`, for which the AC50 is 15.8 µM (active).

In the case of `NCCNc1cccc2ccccc12`, the concentration at half-maximal activity (AC50) was 25.1 µM (active).

For `NC(=O)C1(N2CCCCC2)CCN(CCCN2c3ccccc3CCc3ccc(Cl)cc32)CC1`, the AC50 is 3.55 µM (active).

Turning to `CC1=C(CC(=O)O)c2cc(F)ccc2/C1=C\c1ccc(S(C)=O)cc1` (stereo not drawn), the result was inactive.

As for `C[C@H]1O[C@@H](O[C@H]2CC[C@@]3(C)[C@H](CC[C@@H]4[C@@H]3C[C@@H](O)[C@]3(C)[C@@H](C5=CC(=O)OC5)CC[C@]43O)C2)C[C@H](O)[C@@H]1O[C@H]1C[C@H](O)[C@H](O[C@H]2C[C@H](O)[C@H](O[C@@H]3O[C@H](CO)[C@@H](O)[C@H](O)[C@H]3O)[C@@H](C)O2)[C@@H](C)O1`, the AC50 was 0.891 µM (active).

For `COc1cccc2c1C(=O)c1c(O)c3c(c(O)c1C2=O)C[C@@](O)(C(C)=O)C[C@@H]3O[C@H]1C[C@H](N)[C@H](O)[C@H](C)O1`, the concentration at half-maximal activity (AC50) was 5.01 µM (active).

For `CSc1ccc(/C=C2/C(C)=C(CC(=O)O)c3cc(F)ccc32)cc1`, the outcome was inactive.

As to `C[C@@H]1C[C@H]2[C@@H]3C[C@H](F)C4=CC(=O)C(Cl)=C[C@]4(C)[C@@]3(F)[C@@H](O)C[C@]2(C)[C@@]1(O)C(=O)CO`, the AC50 is 39.8 µM (active).

As for `CN(C)C/C=C(/c1ccc(Br)cc1)c1cccnc1`, the AC50 was 35.5 µM (active).

For `C[C@]12CCC(=O)C=C1C=C[C@@H]1[C@@H]2CC[C@@]2(C)[C@H]1CC[C@@]21CCC(=O)O1`, the AC50 was 39.8 µM (active).

Turning to `CN1CCC(=C2c3ccccc3CCc3cccnc32)CC1`, the concentration at half-maximal activity (AC50) was 31.6 µM (active).

In the case of `CN(C)CCOC(c1ccccc1)c1ccccc1`, the half-maximal activity concentration (AC50) is 17.8 µM (active).

As to `O=C(Nc1ccccc1)OCC(CN1CCCCC1)OC(=O)Nc1ccccc1` (stereo not drawn), the AC50 is 10 µM (active).

For the compound `Cc1ccc(/C(=C\CN2CCCC2)c2ccccn2)cc1`, the half-maximal activity concentration (AC50) was 28.2 µM (active).

For the compound `CC(CC(C#N)(c1ccccc1)c1ccccc1)N(C)C` (stereo not drawn), the AC50 was 14.1 µM (active).

For the compound `COc1cc(N)c(Cl)cc1C(=O)NC1CCN(CCCOc2ccc(F)cc2)CC1OC` (stereo not drawn), the half-maximal activity concentration (AC50) was 15.8 µM (active).

Regarding `CN(C)C(=S)SC(=S)N(C)C`, the half-maximal activity concentration (AC50) was 5.01 µM (active).

On to `O=c1c(-c2ccccc2)c1-c1ccccc1`, for which the AC50 is 39.8 µM (active).

`COc1cc2c(cc1OC)-c1cc(=Nc3c(C)cc(C)cc3C)n(C)c(=O)n1CC2`: the AC50 is 15.8 µM (active).

Consider `O=C(O)c1cn(-c2ccc(F)cc2)c2cc(N3CCNCC3)c(F)cc2c1=O`, for which the outcome was inactive.

Take `C[C@H](CN1CCOCC1)C(C(=O)N1CCCC1)(c1ccccc1)c1ccccc1`: the concentration at half-maximal activity (AC50) was 44.7 µM (active).

Regarding `CCN(CC)CCOc1ccc(Cc2ccccc2)cc1`, the concentration at half-maximal activity (AC50) was 3.55 µM (active).

On to `CCC(OC(C)=O)C(CC(C)NC)(c1ccccc1)c1ccccc1` (stereo not drawn), for which the AC50 is 2.51 µM (active).

On to `CC[n+]1c(-c2ccccc2)c2cc(N)ccc2c2ccc(N)cc21`, for which the AC50 was 14.1 µM (active).

Regarding `Cc1c(C(=O)NN2CCCCC2)nn(-c2ccc(Cl)cc2Cl)c1-c1ccc(Cl)cc1`, the AC50 is 11.2 µM (active).

For `c1ccc(-c2ccc(C(c3ccccc3)n3ccnc3)cc2)cc1` (stereo not drawn), the concentration at half-maximal activity (AC50) is 14.1 µM (active).

In the case of `CC(=O)O[C@]1(C(C)=O)CC[C@H]2[C@@H]3C=C(Cl)C4=CC(=O)CC[C@]4(C)[C@H]3CC[C@@]21C`, the AC50 is 28.2 µM (active).

Turning to `CC1=C(C(=O)OC(C)C)C(c2cccc([N+](=O)[O-])c2)C(C(=O)OC2CN(C(c3ccccc3)c3ccccc3)C2)=C(N)N1` (stereo not drawn), the AC50 was 28.2 µM (active).

In the case of `C=CCc1ccccc1OCC(O)CNC(C)C` (stereo not drawn), the AC50 is 25.1 µM (active).

For `Cc1nc(C2CCCCC2)c(-c2ccc(S(N)(=O)=O)c(F)c2)o1`, the AC50 was 31.6 µM (active).
